# The sample as a whole holds a higher share of hits than the screen did.
# BAP1 block: inhibitors of BAP1 deubiquitinase, primary screen, biochemical, Ub-AMC fluorescence, kinetic; Ubiquitin carboxyl-terminal hydrolase BAP1 (Homo sapiens), Q92560; recombinant BAP1, Ub-AMC hydrolysis fluorescence kinetic; active compounds read low; calls only at 20 µM; hit rate 0.48% among 72,000; AID 436, 2006;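 active = activity remaining at or below 50% of control, provided the compound also passes the data quality filters; inactive = the rest, including low values that fail the filters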;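 note: 100% = DMSO wells rate and 0% = substrate alone blank rate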
# D1 mod: D1 CRE-luciferase signal change, two-sided – cell-based, HEK293 D1, dopamine EC30, D1 allosteric modulator project, primary screen | D(1A) dopamine receptor (Homo sapiens), P21728 | dopamine EC30 potentiation; actives deviate in either direction | B-score at 10 µM | hit rate 5.9% among 58,000 | AID 641, 2007;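 active = luminescence count or its row- and column-corrected plate score outside the 99.7% band of the plate's sample wells, on either side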
# Target sequence (P21728 whole entry, looked up): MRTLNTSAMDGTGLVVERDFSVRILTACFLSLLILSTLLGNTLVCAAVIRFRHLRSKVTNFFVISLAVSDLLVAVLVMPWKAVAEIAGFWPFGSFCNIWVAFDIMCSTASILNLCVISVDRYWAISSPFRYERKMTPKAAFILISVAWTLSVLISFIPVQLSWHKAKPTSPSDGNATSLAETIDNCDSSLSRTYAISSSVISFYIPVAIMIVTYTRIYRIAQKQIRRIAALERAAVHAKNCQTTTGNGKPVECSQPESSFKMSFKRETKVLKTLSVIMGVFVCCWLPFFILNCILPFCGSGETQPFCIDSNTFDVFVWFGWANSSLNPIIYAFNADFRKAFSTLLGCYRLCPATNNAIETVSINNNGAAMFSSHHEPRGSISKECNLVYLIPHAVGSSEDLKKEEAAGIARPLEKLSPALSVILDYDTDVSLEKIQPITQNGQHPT
# hDAT+cocaine: changed hDAT dopamine uptake under cocaine IC80, either direction, primary screen, cocaine antagonist project, cell-based, LLC-PK1 hDAT, [14C]-dopamine uptake, MLSMR; Sodium-dependent dopamine transporter (Homo sapiens), Q01959; LLC-PK1 hDAT cells, [14C]-dopamine uptake with cocaine IC80; actives deviate in either direction; B-score at 10 µM; hit rate 1.3% among 110,000;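 active = Z score or B-score, a plate-position-corrected score, falls beyond the plate's 99.7% confidence bounds, in either direction; inactive = both scores lie inside the 99.7% bounds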;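 note: scored against the spread of the other compound wells on the same plate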
# D1 mod confirm: D1 receptor positive allosteric modulators, retest, confirmation, cell-based, HEK293 D1, CRE-luciferase, duplicate; dopamine EC30 potentiation; active compounds read high; hit rate 88% among 2,200; luminescence at 10 µM; AID 642, 2007; shares compounds with D1 mod;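 active = luminescence in either of two replicates above the same-plate mean plus 3 SD of the low-dose dopamine control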
# D1 no dopamine: D1 receptor agonism without dopamine, confirmation, mechanism study for D1 allosteric modulator project, cell-based, HEK293 D1, CRE-luciferase, secondary assay 1. luminescence, no dopamine; active compounds read high. shares compounds with D1 mod. luminescence at 10 µM. hit rate 0.8% among 1,900. AID 646, 2007; in the data active = luminescence above about 3900
# Isoprot counter: alters isoproterenol CRE-luciferase response in HEK293 cells; shares compounds with D1 mod; HEK293 D1 CRE-luciferase, isoproterenol EC30 counter-screen; active compounds read high; hit rate 63% among 2,200; luminescence at 10 µM;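 active = luminescence in either replicate above plate mean of wells with a partly effective reference agonist dose plus 3 SD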;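 note: isoproterenol raises cAMP through native beta-adrenoceptor Gs so signal bypasses D1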
# * marks the source's active call; other numbers are inactive results; i = inactive; . = no result given.
SMILES,BAP1 block,D1 mod,hDAT+cocaine,D1 mod confirm,Isoprot counter,others
CC(=O)c1cccc(N2C(=O)c3ccc(Oc4cccc([N+](=O)[O-])c4)cc3C2=O)c1,i,.,.,.,.,
CCCOc1ccc(C(=O)Nc2ccc(N(C)C)cc2)cc1,i,-0.53,-0.34,.,.,
CCN(CC)S(=O)(=O)c1ccc(C(=O)Nc2nc3c(cc4c5c(cccc53)CC4)s2)cc1,i,.,.,.,.,
COc1ccc(-c2nc(CSCC(=O)N3CCN(C)CC3)c(C)o2)cc1OC,.,.,0.036,.,.,
CCC(=O)n1nc(-c2cccnc2)nc1NCc1ccc(OC)cc1,i,11*,0.026,7416*,3444,D1 no dopamine=1672
c1ccc(-c2csc3nnc(SCc4ccc5c(c4)OCO5)n23)cc1,i,6.8*,-0.35,16212*,4660*,D1 no dopamine=2144
CCc1ccc2[nH]c(=O)c(CN(Cc3nnnn3C3CCCC3)C3CCCCC3)cc2c1,i,2.5*,0.98,8428*,2772,D1 no dopamine=1592
CC(C)=C1C2C=CC1C1C(=O)N(c3ccc(Cl)cc3[N+](=O)[O-])C(=O)C21 (centres undefined),i,.,.,.,.,
Cc1nc(Nc2ccc3c(c2)OCO3)c2oc3ccccc3c2n1,.,.,0.083,.,.,
Cn1c(=O)c2c(nc(NCc3ccc4c(c3)OCO4)n2Cc2ccccc2F)n(C)c1=O,i,4.7*,0.012,6940*,4792*,D1 no dopamine=1532
O=C1CC(N2CCN(Cc3ccc4c(c3)OCO4)CC2)C(=O)N1CCc1ccccc1 (centres undefined),i,2.5*,1.8,4952,2176,D1 no dopamine=960
N#Cc1cn(CC(=O)NCC2CCCO2)c2ccccc12 (centres undefined),i,0.2,-0.021,.,.,
COC(=O)/C(=C1/Oc2cc3c(cc2S1)OCO3)C(F)(F)F,i,3.4*,0.42,11868*,2652,D1 no dopamine=1480
Cc1cc(OC(=O)N2CCOCC2)cc(C)c1Cl,i,0.21,-0.06,.,.,
CC(C)C1C(C#N)=C(N)Oc2n[nH]c(-c3ccccc3)c21 (centres undefined),i,3.8*,-0.14,13728*,2760,D1 no dopamine=1660
CSc1nc(NCC(C)C)nc(N2CCOCC2)n1,i,8.8*,0.097,26752*,4592*,D1 no dopamine=1652
CCCCCCn1cnc2c(c1=O)c1nc3ccccc3nc1n2Cc1cccs1,.,.,-0.17,.,.,
O=S(=O)(c1ccsc1)c1cccs1,i,.,.,.,.,
COc1ccc(C(=O)C(OC(=O)c2cc([N+](=O)[O-])ccc2Cl)c2ccccc2)cc1 (centres undefined),i,.,.,.,.,
CCCCC(=O)Nc1c2c(nn1-c1ccc(C)cc1)CSC2,i,.,.,.,.,
N#Cc1c2c(c(NCCN3CCOCC3)n3c1nc1ccccc13)CCCC2,.,3.5*,-1,15848*,11096*,D1 no dopamine=1800
COc1ccc(CCNC(=O)c2ccc(N3CCCC3=O)cc2)cc1,.,.,-1,.,.,
O=C(c1ccccc1Cl)N1CCN(c2ccc([N+](=O)[O-])cc2C(F)(F)F)CC1,i,.,.,.,.,
COCCOC(=O)c1ccc(NC(=O)c2cccc(Br)c2)cc1,i,.,.,.,.,
Cc1cccc(OCc2nc(-c3nonc3N)no2)c1C,i,-5.1,-0.83,.,.,
SMILES,BAP1 block,D1 mod,hDAT+cocaine,D1 mod confirm,Isoprot counter,others
CC1CCN(S(=O)(=O)c2ccc3c(c2)C(=O)c2cc(S(=O)(=O)N4CCC(C)CC4)ccc2-3)CC1,i,.,.,.,.,
CC(NC(=O)Cn1c(=O)[nH]c2ccsc2c1=O)C12CC3CC(CC(C3)C1)C2 (centres undefined),.,.,-0.036,.,.,
CC1CCCCN1CCNC(=O)CC1Oc2ccccc2NC1=O (centres undefined),i,0.33,0.32,.,.,
Oc1ccc(-c2nc3cnccn3c2Nc2ccc3c(c2)OCCO3)cc1,i,2.8*,.,9088*,3604*,D1 no dopamine=1484
CCCCCCCC/C=C\CCCCCCCC(=O)NCCO,i,.,.,.,.,
Cc1ccc(NC(=O)c2ccccc2-c2nc3ccccc3[nH]2)cc1C,i,.,.,.,.,
Cc1c(C#N)c2ccccc2n1CC(=O)NCC1CCCO1 (centres undefined),i,3.8*,-0.15,5268,2976,D1 no dopamine=1692
O=C1c2oc3ccc(F)cc3c(=O)c2C(c2ccc(F)cc2)N1CCCN1CCOCC1 (centres undefined),i,-0.36,-1,.,.,
COc1ccc(CCNC(=O)CCn2cccc2)cc1OC,i,0.4,-0.12,.,.,
O=S(=O)(Nc1nc2ccccc2nc1NCC1CCCO1)c1cccs1 (centres undefined),i,8.6*,1.1,15576*,3696*,D1 no dopamine=2020
CC(C)c1ccc(C(Nc2ccccn2)c2ccc3cccnc3c2O)cc1 (centres undefined),i,.,.,.,.,
COc1ccc(-n2nc3c(c2NC(=O)COc2ccccc2)CSC3)cc1,i,.,.,.,.,
CCCN1C(=O)c2ccccc2NC1c1ccc(OC)cc1O (centres undefined),.,4.4*,0.082,4884,4772,D1 no dopamine=1664
N=c1oc2ccc3ccccc3c2cc1C(=O)Nc1cccc(C(F)(F)F)c1,i,.,.,.,.,
Cc1ccc(-c2cn3c(n2)sc2cc(C)ccc23)cc1,i,.,.,.,.,
O=S(=O)(NCc1ccc(Br)cc1)c1ccc(F)cc1,i,.,.,.,.,
C=CCNC(=O)c1ccccc1NC(=O)c1ccccc1,i,8.3*,0.43,16308*,3208,D1 no dopamine=1672
Cc1c(Cc2ccccc2)c(=O)oc2cc(OC(C)C)ccc12,i,.,.,.,.,
O=C1CC(c2ccccc2)C(C(=O)O)N1 (centres undefined),i,15*,0.7,4528,2596,
CC1CCC2C(=O)N(c3ccc(OC(=O)c4ccccc4Br)cc3)C(=O)C2C1 (centres undefined),i,.,.,.,.,
CCn1c(=O)cc(OCC(=O)N2CCN(C(=O)c3ccco3)CC2)c2ccccc21,i,-0.23,-1.2,.,.,
CCOC(=O)CSc1nc2ccc(N3CCOCC3)cc2c(=O)n1Cc1ccc2c(c1)OCO2,i,7*,.,9824*,4480*,D1 no dopamine=1952
COCCNC(=O)c1ccccc1NC(=O)COc1ccccc1,i,2.3,-0.41,.,.,
O=C(Nc1nnc(-c2ccc([N+](=O)[O-])cc2)s1)c1ccccc1Cl,i,.,.,.,.,
O=c1oc2ccccc2c(N2CCN(c3ccccc3)CC2)c1[N+](=O)[O-],i,.,.,.,.,
SMILES,BAP1 block,D1 mod,hDAT+cocaine,D1 mod confirm,Isoprot counter,others
CCOC(=O)C(Sc1nnc2c3ccccc3n(CC)c2n1)C(=O)OCC,i,5.2*,-0.74,11136*,3800*,D1 no dopamine=1560
COC(=O)Nc1sccc1C(=O)Nc1sccc1C(=O)OC,.,.,1.5,.,.,
C=CCN=C(NC#N)SCC(=O)c1cccc(OC)c1,i,12*,0.11,10808*,3492*,D1 no dopamine=1776
CCCSc1nc2c(c(=O)n1CC)SC(C)C2 (centres undefined),i,4.7*,.,10748*,3492*,D1 no dopamine=1604
CC1CCc2c(sc3nc(SCC(=O)NCc4ccco4)nc(N)c23)C1 (centres undefined),i,1.1,0.28,.,.,
Cc1sc2nc(SCC(=O)N3CCOCC3)[nH]c(=O)c2c1C,i,0.85,-0.23,.,.,
